From PubChem BioAssay AID2472 (National Center for Advancing Translational Sciences (NCATS), 2010)
Screen size: about 290,000 compounds; about 2,000 (0.69%) were called active. What follows is part of a selection rich in actives, with near analogues and random picks from the rest. Unmarked numbers belong to inactive results. Rule as the data show it: active = activity change below about -30%; inactive = the rest, inconclusive results apart.

assay: qHTS Assay for Inhibitors of Fructose-1,6-bisphosphate Aldolase from Giardia Lamblia: Coupling assay counterscreen; conditions: coupling enzyme system counterscreen, AmpLite Red fluorescence; at 58.2 µM (top of the series)
Summary of the method: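 First, compound is pin-transferred into glyceraldehyde-3-phosphate coupling-enzyme reagent at 57.5 uM final and held 10 min at RT. Next, substrate, coupling system and AmpLite Red are added. After 20 min RT, fluorescence (525/598 nm) is read.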
% is scaled to controls: 0 for no effect and ±100 for the full control effect.

With `Cn1c(-c2ccco2)nc2cc3ccccc3cc21` as the molecule, how does the activity change, negative = inhibition read?
The activity change, negative = inhibition was -10.1%.

With `Cc1ccccc1-n1nc(C)c2cc(C(=O)NC3CC3)sc21` as the molecule, how does the activity change, negative = inhibition read?
Its activity change, negative = inhibition is 5.2%.

For `Cc1ccc(/C=C(\C#N)C(=O)Nc2cccc3ncccc23)o1`, which activity change, negative = inhibition is on record?
The activity change, negative = inhibition was -39% (active).

With `O=C(N/N=C/c1c[nH]c2ccccc12)c1ccccc1O` as the molecule, how does the activity change, negative = inhibition read?
Its activity change, negative = inhibition is 1.26%.

Which activity change, negative = inhibition does the source give for `COc1cc(Cl)c(C)cc1NC(=O)CN1CCCCCC1` here?
The activity change, negative = inhibition was 0.688%.

With `N#Cc1c(-c2ccccc2)cc(-c2ccccc2)nc1SCC(=O)O` as the molecule, how does the activity change, negative = inhibition read?
Its activity change, negative = inhibition is 5.25%.

Which activity change, negative = inhibition does the source give for `N#Cc1cccc(NC(=O)CN2CCCCCC2)c1` here?
The activity change, negative = inhibition was 0.599%.

For `COc1ccc(/C=N/Nc2nc3ccccc3c(=O)[nH]2)cc1`, which activity change, negative = inhibition is on record?
The activity change, negative = inhibition was 0.889%.

For `Cc1cc(C)c([N+](=O)[O-])cc1-c1ccc(/C=N/NC(=O)c2nonc2N)o1`, which activity change, negative = inhibition is on record?
The activity change, negative = inhibition was 2.52%.

Which activity change, negative = inhibition does the source give for `O=C1c2ccccc2C(=O)N1c1cccc2ccccc12` here?
Its activity change, negative = inhibition is 2.72%.

With `CCCCn1c(SCC(=O)NCC2CCCO2)nc2ccc(N3CCOCC3)cc2c1=O` (stereo not given) as the molecule, how does the activity change, negative = inhibition read?
Its activity change, negative = inhibition is -43.6% (active).

Which activity change, negative = inhibition does the source give for `CCOC(=O)c1cc2c(ccn2C)n1CC(=O)N1CCC(C)CC1` here?
The activity change, negative = inhibition was -41.2% (active).

With `CC(C)(C)c1ccc(NC(=O)NCc2ccco2)cc1` as the molecule, how does the activity change, negative = inhibition read?
Its activity change, negative = inhibition is -0.174%.

For `Cc1ccc(OCCOCCOc2ccc(Br)cc2/C=N\NC(=O)c2ccncc2)cc1`, which activity change, negative = inhibition is on record?
Its activity change, negative = inhibition is -5.74%.

Which activity change, negative = inhibition does the source give for `COc1cc(NC(=O)C2CCN(c3cnccn3)CC2)cc(OC)c1` here?
Its activity change, negative = inhibition is -3.56%.

With `N#Cc1c(N)sc2c1CCN(C(=O)OCc1ccccc1)C2` as the molecule, how does the activity change, negative = inhibition read?
The activity change, negative = inhibition was -39.2% (active).

For `Nc1ccc2nc3c(=O)[nH]c(=S)[nH]c3nc2c1`, which activity change, negative = inhibition is on record?
Its activity change, negative = inhibition is -35.7% (active).

For `CCC(C)NC(=O)c1c(N)n(/N=C/c2cccs2)c2nc3ccccc3nc12` (stereo not given), which activity change, negative = inhibition is on record?
Its activity change, negative = inhibition is 5.17%.

With `COc1ccc(CN2CCCC(N3CCc4ccccc4C3)C2)c(O)c1` (stereo not given) as the molecule, how does the activity change, negative = inhibition read?
Its activity change, negative = inhibition is 0.955%.

With `NC(=O)C1CCN(C(=O)CC2C(=O)NCCN2Cc2cccc(Oc3ccccc3)c2)CC1` (stereo not given) as the molecule, how does the activity change, negative = inhibition read?
The activity change, negative = inhibition was -8.79%.

For `Cc1nn(-c2ccccc2)c(Cl)c1/C=C/C(=O)c1ccc(O)cc1`, which activity change, negative = inhibition is on record?
The activity change, negative = inhibition was 6.85%.

Which activity change, negative = inhibition does the source give for `CCCc1c(C(=O)Nc2ccc(F)cc2)cnn1-c1ccccc1` here?
Its activity change, negative = inhibition is -6.8%.

Which activity change, negative = inhibition does the source give for `COc1ccc(S(=O)(=O)N2CCCC(C(=O)NCCCn3ccnc3)C2)cc1OC` (stereo not given) here?
Its activity change, negative = inhibition is -2.16%.

Which activity change, negative = inhibition does the source give for `COc1ccc(CCC(C)N2CCc3ccccc3C2)cc1` (stereo not given) here?
Its activity change, negative = inhibition is -2.37%.

For `C=CCn1c(CNC(=O)c2ccco2)nnc1SCC(=O)c1ccc(OC)cc1`, which activity change, negative = inhibition is on record?
The activity change, negative = inhibition was 1.42%.
